Source: PubChem BioAssay
For some assays here: Entries with a potency or affinity are not part of this list. Activity calls are given as the source filed them. Unless noted, how the calls were made is not given here.

Key:
[1] = antimalarial activity against Dd2 strain (AID 2302;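 active means growth inhibition above 50% at the single 2 µM test dose, taken to imply half-maximal potency below 2 µM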;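 further: 0% = DMSO untreated growth and 100% = chloroquine plus artemisinin killed control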); conditions: P. falciparum Dd2 in RBCs, LDH growth readout, 72 h; at 2 µM; hits give high values
[2] = HepG2 cytotoxicity, primary screen, cytotoxicity control for P. falciparum antimalarial project, cell-based, ATP luminescence (AID 2303;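 active means inhibition above 50%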;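 further: 0% = DMSO wells and 100% = digitonin-killed cells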); conditions: HepG2 viability, 24-48 h, at 10 µM, hits give high values
[3] = molecular target: L-lactate dehydrogenase (Plasmodium falciparum (isolate CDC / Honduras)) (UniProt Q27743); assay: PfLDH activity inhibition – cell lysate, 3D7 strain, counter-screen for P. falciparum growth inhibition project (AID 2304);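 further: 0% = vehicle and 100% = reference inhibitor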; conditions: P. falciparum 3D7 crude extract, LDH APAD/NBT absorbance; at 2 µM; hits give high values
Sequence of L-lactate dehydrogenase (Plasmodium falciparum (isolate CDC / Honduras)) (Q27743 whole entry, looked up): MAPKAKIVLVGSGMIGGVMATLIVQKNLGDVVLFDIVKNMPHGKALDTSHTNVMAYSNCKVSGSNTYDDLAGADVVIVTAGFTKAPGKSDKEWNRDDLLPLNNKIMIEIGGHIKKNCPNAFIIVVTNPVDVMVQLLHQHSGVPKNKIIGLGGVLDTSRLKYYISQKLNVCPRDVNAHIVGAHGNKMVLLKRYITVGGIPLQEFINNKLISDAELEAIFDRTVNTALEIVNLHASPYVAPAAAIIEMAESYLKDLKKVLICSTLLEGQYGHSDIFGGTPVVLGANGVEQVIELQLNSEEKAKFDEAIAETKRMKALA

[4] = inhibition of 3D7 malaria parasite growth – strain 3D7 (AID 2306);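 further: 0% = DMSO wells and 100% = chloroquine plus artemisinin control wells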; conditions: P. falciparum 3D7 erythrocytic growth, LDH absorbance, 72 h; at 2 µM; hits give high values
[5] = molecular target: Calcium-dependent protein kinase 1 (Plasmodium falciparum (isolate 3D7)) (UniProt P62344); assay: PfCDPK1 kinase inhibitors, biochemical, TCAMS library (AID 1159585; cut-off not given, nearly all actives have IC50 up to about 0.98 µM;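 further: inhibitors leave more ATP so luminescence rises with inhibition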); conditions: recombinant PfCDPK1, Kinase-Glo ATP depletion luminescence
Sequence of Calcium-dependent protein kinase 1 (Plasmodium falciparum (isolate 3D7)) (P62344 whole entry, looked up): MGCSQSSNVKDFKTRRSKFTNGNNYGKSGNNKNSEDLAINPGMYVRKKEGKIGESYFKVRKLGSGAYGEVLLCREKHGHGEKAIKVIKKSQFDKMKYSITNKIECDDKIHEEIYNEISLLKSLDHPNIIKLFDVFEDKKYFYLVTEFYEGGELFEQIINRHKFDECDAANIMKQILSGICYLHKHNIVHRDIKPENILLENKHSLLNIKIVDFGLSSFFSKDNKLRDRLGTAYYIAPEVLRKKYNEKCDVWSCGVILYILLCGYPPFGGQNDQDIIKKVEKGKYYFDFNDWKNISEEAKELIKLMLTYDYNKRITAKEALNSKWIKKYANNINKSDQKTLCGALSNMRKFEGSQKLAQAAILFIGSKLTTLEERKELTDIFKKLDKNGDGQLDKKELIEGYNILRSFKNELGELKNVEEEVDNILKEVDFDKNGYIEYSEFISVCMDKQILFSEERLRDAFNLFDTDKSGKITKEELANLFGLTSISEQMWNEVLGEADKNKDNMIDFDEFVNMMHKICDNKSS

[6] = molecular target: Plasmodium falciparum protein kinase 6 (PK6, PF3D7_1337100) (UniProt Q8IDW1); assay: PfPK6 kinase inhibitors, biochemical, TCAMS library (AID 1159586); conditions: recombinant PfPK6, Kinase-Glo ATP depletion luminescence
Sequence of Plasmodium falciparum protein kinase 6 (PK6, PF3D7_1337100) (Q8IDW1 1-305): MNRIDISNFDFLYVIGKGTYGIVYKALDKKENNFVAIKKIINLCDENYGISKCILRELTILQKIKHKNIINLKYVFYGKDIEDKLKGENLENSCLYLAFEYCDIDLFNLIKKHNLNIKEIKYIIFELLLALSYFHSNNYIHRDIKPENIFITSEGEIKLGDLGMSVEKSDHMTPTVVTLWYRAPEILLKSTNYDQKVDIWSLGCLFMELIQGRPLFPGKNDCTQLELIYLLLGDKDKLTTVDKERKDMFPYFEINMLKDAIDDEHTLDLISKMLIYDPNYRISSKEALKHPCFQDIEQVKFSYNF

[7] = molecular target: Protein kinase 7 (PK7), Plasmodium falciparum 3D7 (PF3D7_0213400) (UniProt Q7YTF7); assay: inhibition of Plasmodium PK7 catalytic activity – biochemical, TCAMS antimalarial set, Kinase-Glo luminescence (AID 1159587); conditions: recombinant PfPK7, Kinase-Glo ATP depletion luminescence
Sequence of Protein kinase 7 (PK7), Plasmodium falciparum 3D7 (PF3D7_0213400) (Q7YTF7 1-343): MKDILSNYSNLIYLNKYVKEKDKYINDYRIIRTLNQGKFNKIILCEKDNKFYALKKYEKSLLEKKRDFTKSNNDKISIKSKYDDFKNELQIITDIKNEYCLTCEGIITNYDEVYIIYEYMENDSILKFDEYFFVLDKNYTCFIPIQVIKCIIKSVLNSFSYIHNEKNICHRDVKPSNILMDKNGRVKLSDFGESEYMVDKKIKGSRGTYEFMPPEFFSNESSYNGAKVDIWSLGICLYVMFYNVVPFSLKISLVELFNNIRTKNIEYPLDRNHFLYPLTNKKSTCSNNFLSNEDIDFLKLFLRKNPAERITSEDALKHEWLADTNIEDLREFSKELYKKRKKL

[8] = molecular target: Calcium-dependent protein kinase 4 (Plasmodium falciparum (isolate 3D7)) (UniProt Q8IBS5); assay: PfCDPK4 kinase inhibitors, biochemical, TCAMS library (AID 1159588; cut-off not given, nearly all actives have IC50 up to about 0.91 µM); conditions: recombinant PfCDPK4, Kinase-Glo ATP depletion luminescence
Sequence of Calcium-dependent protein kinase 4 (Plasmodium falciparum (isolate 3D7)) (Q8IBS5 whole entry, looked up): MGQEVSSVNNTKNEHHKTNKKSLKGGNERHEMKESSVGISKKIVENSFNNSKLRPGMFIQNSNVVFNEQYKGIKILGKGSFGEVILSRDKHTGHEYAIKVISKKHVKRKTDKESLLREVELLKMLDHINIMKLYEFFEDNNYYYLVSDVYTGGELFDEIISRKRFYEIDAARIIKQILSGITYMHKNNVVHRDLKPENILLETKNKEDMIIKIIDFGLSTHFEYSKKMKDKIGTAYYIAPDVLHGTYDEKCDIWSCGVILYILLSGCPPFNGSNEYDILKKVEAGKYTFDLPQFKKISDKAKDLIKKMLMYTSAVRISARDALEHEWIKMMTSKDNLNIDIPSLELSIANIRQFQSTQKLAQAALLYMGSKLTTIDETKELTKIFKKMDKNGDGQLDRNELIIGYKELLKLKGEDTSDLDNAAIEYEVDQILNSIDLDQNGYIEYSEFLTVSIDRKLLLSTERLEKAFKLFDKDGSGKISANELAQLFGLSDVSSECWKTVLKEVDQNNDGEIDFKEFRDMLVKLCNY

COc1ccc2nccc(NC(=O)C3(O)CCC(NCc4ncc5c(c4Cl)OCCO5)CC3)c2n1 (stereo not given)
inactive: inhibition [2] 21% | inhibition [3] -1% | outcome [5] | outcome [6] | outcome [7] | outcome [8]
active: growth inhibition [1] 59% | growth inhibition [4] 83%

CCCCCC(C)C(C)c1cc(O)c2c(c1)OC(C)(C)CC2(O)c1ccccn1 (stereo not given)
active: growth inhibition [4] 98%
inactive: growth inhibition [1] 3% | inhibition [2] -2% | inhibition [3] -5% | outcome [5] | outcome [6] | outcome [7] | outcome [8]

O=C(Nc1cncc(NC(=O)c2ccc(Cl)c(Cl)c2)c1)c1ccc(Cl)c(Cl)c1
active: growth inhibition [1] 70% | growth inhibition [4] 101%
inactive: inhibition [2] 12% | inhibition [3] 0% | outcome [5] | outcome [6] | outcome [7] | outcome [8]

O=C(O)c1ccc(OCOCOc2ccc(C(=O)O)c(O)c2)cc1O
inactive: growth inhibition [1] 0% | inhibition [2] -2% | inhibition [3] 6% | outcome [5] | outcome [6] | outcome [7] | outcome [8]
active: growth inhibition [4] 99%

O=C(/C=C/c1ccc(Cl)c(Cl)c1)NCCCCCN1CCCC(CNC(=O)/C=C/c2ccccc2)C1 (stereo not given)
inactive: growth inhibition [1] 6% | inhibition [2] 37% | inhibition [3] -7% | outcome [5] | outcome [6] | outcome [7] | outcome [8]
active: growth inhibition [4] 98%

Cc1cc(-c2ccc(Cl)cc2)c2c(N)c(C(=O)Nc3ccc(F)cc3)sc2n1
active: growth inhibition [1] 87% | growth inhibition [4] 97%
inactive: inhibition [2] 12% | inhibition [3] 0% | outcome [5] | outcome [6] | outcome [7] | outcome [8]

Cc1cc(C2CCN(CCCCNC(=O)c3ccc(NC(=O)c4ccc(Cl)cc4)cc3)CC2)c(C)cc1OCc1ccccn1
active: growth inhibition [1] 65% | growth inhibition [4] 96%
inactive: inhibition [2] 18% | inhibition [3] 3% | outcome [5] | outcome [6] | outcome [7] | outcome [8]

O=S(=O)(NCCN1CCCC1)c1ccc(-c2ccc(CNC3Cc4ccccc4C3)cc2)s1
active: growth inhibition [1] 97% | growth inhibition [4] 100%
inactive: inhibition [2] 47% | inhibition [3] -2% | outcome [5] | outcome [6] | outcome [7] | outcome [8]

Cc1[nH]c(C)c(-c2ccc(-c3cccc(C(F)(F)F)c3)nc2)c(=O)c1Br
inactive: inhibition [2] 28% | inhibition [3] -4% | outcome [5] | outcome [6] | outcome [7] | outcome [8]
active: growth inhibition [1] 96% | growth inhibition [4] 97%

COc1cc(Cc2cnc(N)nc2N)cc(OCCCN2C(=O)c3ccccc3C2=O)c1OC
inactive: growth inhibition [1] -3% | inhibition [2] -1% | inhibition [3] 1% | outcome [5] | outcome [6] | outcome [7] | outcome [8]
active: growth inhibition [4] 96%

CCNc1cc(C(=O)N[C@@H](Cc2ccccc2)[C@H](O)CNC(C)(C)c2cccc(OC)c2)cc(N2CCCC2=O)c1
active: growth inhibition [1] 99% | growth inhibition [4] 100%
inactive: inhibition [2] -3% | inhibition [3] -6% | outcome [5] | outcome [6] | outcome [7] | outcome [8]

O=c1cc(NCCCNCc2cc(Br)cs2)[nH]c2ccccc12
active: growth inhibition [4] 85%
inactive: growth inhibition [1] 5% | inhibition [2] 11% | inhibition [3] -2% | outcome [5] | outcome [6] | outcome [7] | outcome [8]

Cc1cccc2[nH]c(-c3cccc(-c4cccc(NC(=O)Nc5ccc(F)c(F)c5F)c4)c3)nc12
active: growth inhibition [1] 99% | growth inhibition [4] 100%
inactive: inhibition [2] 32% | inhibition [3] 4% | outcome [5] | outcome [6] | outcome [7] | outcome [8]

CCOc1cc(C(=O)N[C@@H](Cc2ccccc2)[C@H](O)CNCc2cc(OC)cc(OC)c2)cc(N2CCCS2(=O)=O)c1
active: growth inhibition [1] 66% | growth inhibition [4] 94%
inactive: inhibition [2] -5% | inhibition [3] 0% | outcome [5] | outcome [6] | outcome [7] | outcome [8]

O=c1cc(NCCCNC(CNCCc2ccccc2)c2cc(Br)cc(Br)c2)[nH]c2ccccc12 (stereo not given)
active: growth inhibition [1] 53% | growth inhibition [4] 93%
inactive: inhibition [2] -2% | inhibition [3] 1% | outcome [5] | outcome [6] | outcome [7] | outcome [8]

Cc1cc(NC(=O)c2cccs2)ccc1OC1CCN(Cc2ccc(C#N)cc2)C1 (stereo not given)
active: growth inhibition [1] 61% | growth inhibition [4] 82%
inactive: inhibition [2] 13% | inhibition [3] -2% | outcome [5] | outcome [6] | outcome [7] | outcome [8]

O=C(Nc1ccc(Cl)c(Cl)c1)Nc1ccc(F)c([N+](=O)[O-])c1
active: growth inhibition [1] 96% | growth inhibition [4] 101%
inactive: inhibition [2] 49% | inhibition [3] -3% | outcome [5] | outcome [6] | outcome [7] | outcome [8]

COCCNC(=O)C(CNC(=O)c1ccc2c(c1)OCO2)NC(=O)c1ccc(-c2ccccc2)cc1 (stereo not given)
active: growth inhibition [4] 90%
inactive: growth inhibition [1] 3% | inhibition [2] 14% | inhibition [3] 1% | outcome [5] | outcome [6] | outcome [7] | outcome [8]

COc1ccc(CNCc2ccc(-c3ccc(-c4nc5ccc(C(F)(F)F)cc5[nH]4)cc3)cc2)cc1
active: growth inhibition [1] 99% | inhibition [2] 75% | growth inhibition [4] 102%
inactive: inhibition [3] 7% | outcome [5] | outcome [6] | outcome [7] | outcome [8]

Cc1ccc2nc(Cl)c3cc(C(=O)NCCCN4CCCC4)sc3c2c1
active: growth inhibition [4] 89%
inactive: growth inhibition [1] 40% | inhibition [2] 26% | inhibition [3] 0% | outcome [5] | outcome [6] | outcome [7] | outcome [8]

O=c1[nH]c2ccc3[nH]cccc3c2c1C=Nc1ccc(N2CCN(CCO)CC2)cc1
inactive: inhibition [2] 34% | inhibition [3] -6% | outcome [5] | outcome [6] | outcome [7] | outcome [8]
active: growth inhibition [1] 55% | growth inhibition [4] 86%

O=C(NC1CCCCC1)N(Cc1ccc(-c2ccc(CNC3CCCC3)cc2)cc1)C1CCN(Cc2ccccc2)CC1
inactive: inhibition [2] 31% | inhibition [3] 3% | outcome [5] | outcome [6] | outcome [7] | outcome [8]
active: growth inhibition [1] 86% | growth inhibition [4] 99%

Fc1ccc(Nc2ccnc3cc(-c4ccc(CN5CCOCC5)o4)ccc23)c(Cl)c1
inactive: inhibition [2] 42% | inhibition [3] 5% | outcome [5] | outcome [6] | outcome [7] | outcome [8]
active: growth inhibition [1] 100% | growth inhibition [4] 101%

CNC(=O)c1cnc(Nc2ccc3[nH]c(=O)[nH]c3c2)nc1Nc1cccc(OC(C)C)c1
active: growth inhibition [1] 94% | growth inhibition [4] 89%
inactive: inhibition [2] 18% | inhibition [3] -8% | outcome [5] | outcome [6] | outcome [7] | outcome [8]

CO/C(=C\C=C\c1cc2cc(Cl)c(Cl)cc2[nH]1)C(=O)NC1C[C@@H](C)N(C)[C@@H](C)C1 (stereo not given in full)
inactive: inhibition [3] 1% | outcome [5] | outcome [6] | outcome [7] | outcome [8]
active: growth inhibition [1] 57% | inhibition [2] 64% | growth inhibition [4] 97%

COc1ccc(C=NNc2cc(C)nc3ccccc23)c(OC)c1
inactive: inhibition [2] 24% | inhibition [3] -2% | outcome [5] | outcome [6] | outcome [7] | outcome [8]
active: growth inhibition [1] 94% | growth inhibition [4] 101%

CC(Cc1ccc(C(=O)N2CCN(C(=O)c3ccc(CC(C)NCCc4cccc(Cl)c4)cc3)CC2)cc1)NCCc1cccc(Cl)c1 (stereo not given)
active: growth inhibition [1] 85% | inhibition [2] 99% | growth inhibition [4] 101%
inactive: inhibition [3] -4% | outcome [5] | outcome [6] | outcome [7] | outcome [8]

CCc1cccc2c(C#N)cn(CC(=O)Nc3ccc(OC)cc3)c12
inactive: inhibition [2] -13% | inhibition [3] -3% | outcome [5] | outcome [6] | outcome [7] | outcome [8]
active: growth inhibition [1] 76% | growth inhibition [4] 97%

CCCCc1ccc(S(=O)(=O)Nc2ccc3c(c2)CCN(Cc2c[nH]c4cnccc24)CC3)cc1
active: growth inhibition [4] 99%
inactive: growth inhibition [1] 12% | inhibition [2] 41% | inhibition [3] -5% | outcome [5] | outcome [6] | outcome [7] | outcome [8]

NC(N)=Nc1ccc(CCc2ccc(N=C(N)N)cc2)cc1
active: growth inhibition [1] 95% | inhibition [2] 57% | growth inhibition [4] 96%
inactive: inhibition [3] -1% | outcome [5] | outcome [6] | outcome [7] | outcome [8]

COc1ccccc1CCNc1nccc(N[C@@H](Cc2ccccc2)C(=O)NCc2cccs2)n1
inactive: inhibition [2] 34% | inhibition [3] 3% | outcome [5] | outcome [6] | outcome [7] | outcome [8]
active: growth inhibition [1] 79% | growth inhibition [4] 90%

COC(=O)C(Cc1ccccc1)NC(=O)NC1CCN(c2ccnc(Nc3ccc(F)cc3)n2)C1 (stereo not given)
active: growth inhibition [4] 90%
inactive: growth inhibition [1] 14% | inhibition [2] 0% | inhibition [3] -3% | outcome [5] | outcome [6] | outcome [7] | outcome [8]

COC(=O)C(=O)c1c(-c2ccccc2)c(-c2ccc(OC)c(OC)c2)c2c3cc(OC)c(OC)cc3ccn12
active: growth inhibition [1] 89% | growth inhibition [4] 97%
inactive: inhibition [2] 2% | inhibition [3] -1% | outcome [5] | outcome [6] | outcome [7] | outcome [8]

Cc1ccc(NC(=O)c2ccc(Cl)c(Cl)c2)cc1-c1ccc(C(=O)Nc2ccncc2)cc1
active: growth inhibition [1] 79% | growth inhibition [4] 99%
inactive: inhibition [2] 39% | inhibition [3] -3% | outcome [5] | outcome [6] | outcome [7] | outcome [8]

CCCCc1ccc(CCNCCCCCCNCCc2ccc(O)c(O)c2)cc1
active: growth inhibition [4] 100%
inactive: growth inhibition [1] -1% | inhibition [2] 45% | inhibition [3] 5% | outcome [5] | outcome [6] | outcome [7] | outcome [8]

FC(F)(F)c1ccc2nc(-c3cccc(-c4cccc(CNCCN5CCNCC5)c4)c3)[nH]c2c1
inactive: growth inhibition [1] 18% | inhibition [2] 29% | inhibition [3] 4% | outcome [5] | outcome [6] | outcome [7] | outcome [8]
active: growth inhibition [4] 92%

COc1cc(SC)ccc1C(=O)N1CC(C)CC(C)C1 (stereo not given)
active: growth inhibition [1] 66% | growth inhibition [4] 98%
inactive: inhibition [2] 5% | inhibition [3] -8% | outcome [5] | outcome [6] | outcome [7] | outcome [8]

O=C(Nc1ccc(F)c(Cl)c1)c1cc([N+](=O)[O-])cc2cn[nH]c12
inactive: inhibition [2] 32% | inhibition [3] -4% | outcome [5] | outcome [6] | outcome [7] | outcome [8]
active: growth inhibition [1] 67% | growth inhibition [4] 100%

O=C([C@H]1C[C@@H]1c1ccccc1)N(Cc1ccc(-c2ccc(CNCCc3ccccc3)cc2)cc1)C1CCNCC1
inactive: growth inhibition [1] 39% | inhibition [2] 36% | inhibition [3] -5% | outcome [5] | outcome [6] | outcome [7] | outcome [8]
active: growth inhibition [4] 96%

Cc1cc(NN=Cc2ccccc2F)c2cc(F)ccc2n1
inactive: inhibition [2] 9% | inhibition [3] -5% | outcome [5] | outcome [6] | outcome [7] | outcome [8]
active: growth inhibition [1] 97% | growth inhibition [4] 101%
